The source of these data is PubChem BioAssay (Tox21).

Each structure is given as a SMILES string. Values joined by “and” are separate entries in the source; they are usually repeats but may differ in a detail not shown here. Identical values can stand only once. Records with an inconclusive call do not appear. A structure can be active in one record and inactive in another. Active and inactive are the calls of the source. Unless noted, calls follow the shape of the dose curve; as a rule, active = well fitted curve in the direction sought with a large enough effect in the repeat runs; inconclusive = weak or mixed curves; inactive = no such curve, though single readings can be large; an effect the other way counts as inactive or inconclusive.

In test [1] the target is Androgen receptor (Homo sapiens) (UniProt P10275). The test is described as follows: qHTS assay to identify small molecule antagonists of the androgen receptor (AR) signaling pathway using the MDA cell line in the presence of 0.5 nM R1881 (AID 1259243). Also: nearly all actives have a fitted effect of over 50% in size. Also: potency is read from the fitted curve at half-maximal effect. Summed up: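 MDA-kb2 cells (MMTV-luciferase, responsive to AR and GR) at 3,000/well, rested 5 h at 37C, 0% CO2, then given compounds plus 0.5 nM R1881 (final) for 16 hr. Luciferase read with ONE-Glo after 30 min at room temperature.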
(In general: In qHTS, concentration-response curves come from the screen itself.)

Test [2] can be described thus: A CellTox Green Cytotoxicity Assay to monitor cytotoxicity in HEK293 cells - 32 hour (AID 1224881). Also: nearly all actives have a fitted effect of over 40% in size. Also: potency is read from the fitted curve at half-maximal effect. Summed up:
(§1)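 HEK293 cells, 600/well, were preincubated 5 hours and then exposed to compounds at 37 C for up to 40 hours. A cell-impermeant cyanine dye staining dead-cell DNA was read by fluorescence at 0, 8, 16, 24, 32 and 40 h time points.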

Test [3] in a line: A CellTox Green Cytotoxicity Assay to monitor cytotoxicity in HepG2 cells - 0 hour (AID 1224882). Also: nearly all actives have a fitted effect of over 35% in size. Also: potency is read from the fitted curve at half-maximal effect. Summed up:
(§2)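 HepG2 cells, 600/well, preincubated 5 h with CellTox Green dye, then exposed to Tox21 compounds in DMSO at 37 C for up to 40 h. Dead-cell DNA fluorescence read at the indicated time point.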

The nature of test [4]: A CellTox Green Cytotoxicity Assay to monitor cytotoxicity in HepG2 cells - 32 hour (AID 1224883). Also: nearly all actives have a fitted effect of over 50% in size. Also: potency is read from the fitted curve at half-maximal effect. Summed up: as §2
Test [5] is described as follows: A CellTox Green Cytotoxicity Assay to monitor cytotoxicity in HEK293 cells - 8 hour (AID 1224884). Also: nearly all actives have a fitted effect of over 35% in size. Also: potency is read from the fitted curve at half-maximal effect. Summed up: as §1
Test [6] is described as follows: qHTS RealTime-Glo MT Cell Viability Assay in HepG2 cells - 16 hour (AID 1224885). Also: nearly all actives have a fitted effect of over 50% in size. Also: potency is read from the fitted curve at half-maximal effect. In outline:
(§3)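 HepG2 cells were seeded at 600 cells/well together with NanoLuc luciferase and a cell-permeant prosubstrate, preincubated 5 h at 37 C/5% CO2, then pin-dosed with compounds in DMSO. Nonlytic luminescence from viable cells was read at each time point.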

The nature of test [7]: qHTS RealTime-Glo MT Cell Viability Assay in HEK293 cells - 24 hour (AID 1224886). Also: nearly all actives have a fitted effect of over 50% in size. Also: potency is read from the fitted curve at half-maximal effect. Summed up:
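HEK293 cells were seeded at 600 cells/well together with NanoLuc luciferase and cell-permeant prosubstrate, preincubated 5 h at 37 C/5% CO2, then given compound in DMSO by pintool. Luminescence from viable-cell prosubstrate reduction was read repeatedly over 40 h.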

The nature of test [8]: qHTS RealTime-Glo MT Cell Viability Assay in HEK293 cells - 8 hour (AID 1224887). Also: nearly all actives have a fitted effect of over 50% in size. Also: potency is read from the fitted curve at half-maximal effect. Summed up: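 600 cells/well were plated with the nonlytic NanoLuc/prosubstrate reagent, pre-incubated 5 h, then given 23 nL of compound in DMSO. Incubation at 37 C for 40 h, with luminescence from viable-cell-reduced substrate read repeatedly from 0 h.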
Test [9] in a line: A CellTox Green Cytotoxicity Assay to monitor cytotoxicity in HEK293 cells - 16 hour (AID 1224888). Also: nearly all actives have a fitted effect of over 35% in size. Summed up:
as §1

The nature of test [10]: qHTS RealTime-Glo MT Cell Viability Assay in HepG2 cells - 0 hour (AID 1224889). Also: nearly all actives have a fitted effect of over 50% in size. Summed up:
as §3

Test [11] is described as follows: A CellTox Green Cytotoxicity Assay to monitor cytotoxicity in HepG2 cells - 8 hour (AID 1224890). Also: nearly all actives have a fitted effect of over 45% in size. Also: potency is read from the fitted curve at half-maximal effect. Summed up: as §2
A short description of test [12]: qHTS assay to identify small molecule antagonists of the estrogen receptor alpha (ER-alpha) signaling pathway using the BG1 cell line in the presence of 0.1 nM 17-beta-estradiol - cell viability counter screen (AID 1259241). Also: nearly all actives have a fitted effect of over 40% in size. Summed up: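 Following 5 days in phenol red-free medium with charcoal-stripped serum, VM7Luc4E2 cells received test compounds alongside 0.1 nM 17beta-estradiol (final) at 37C for 22 hr. Live cells were then quantified via protease-substrate fluorescence.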

Test [13] is described as follows: qHTS assay to identify small molecule antagonists of the androgen receptor (AR) signaling pathway using the MDA cell line in the presence of 0.5 nM R1881 - cell viability counter screen (AID 1259242). Also: nearly all actives have a fitted effect of over 45% in size. Summed up:
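MDA-kb2 cells (MMTV-luciferase, AR/GR responsive) were treated with compounds plus 0.5 nM R1881 (final) for 16 hr at 37C, 0% CO2. Viability was then read in the same wells as live-cell protease fluorescence (CellTiter-Fluor, 30 min).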

The nature of test [14]: qHTS assay to identify small molecule HDAC inhibitors (AID 1259364). Also: nearly all actives have a fitted effect of over 45% in size. Also: potency is read from the fitted curve at half-maximal effect. Summed up:
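Wild-type HCT-116 cells, plated overnight at 37 C, exposed to compounds 2 hr at 37 C; luminogenic HDAC-Glo substrate then added 30 min at room temperature. Luminescence reports relative endogenous class I/II HDAC activity.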

The nature of test [15]: qHTS assay to identify small molecule HDAC inhibitors - cell viability counter screen (AID 1259365). Summed up: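 HCT-116 wild-type, overnight attachment; 2hr drug exposure, 37C; CellTiter-Glo luminescent ATP readout after 30min RT.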
Test [16] is described as follows: qHTS assay to identify small molecule agonists of the sonic hedgehog signaling (Shh) pathway - cell viability counter screen (AID 1259366). Also: nearly all actives have a fitted effect of over 50% in size. Also: potency is read from the fitted curve at half-maximal effect. In outline: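 Compounds in DMSO were pin-transferred onto 3T3 Gli1-Luc cells that had settled 4hr; plates then stood 24hr at 37C and 5% CO2. One hour before the end, CellTiter-Fluor was added and fluorescence recorded.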
A short description of test [17]: qHTS assay to identify small molecule antagonists of the sonic hedgehog signaling (Shh) pathway - cell viability counter screen (AID 1259367). Also: nearly all actives have a fitted effect of over 55% in size. Also: potency is read from the fitted curve at half-maximal effect. Summed up:
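Using CellTiter-Fluor, viability of Gli1-Luc reporter 3T3 cells is read by fluorescence in the wells used for the Shh luciferase assay. Treatment lasts 23 hr with conditioned medium, then reagent 1 hr at 37C.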

A short description of test [18]: qHTS assay to identify small molecule agonists of the sonic hedgehog signaling (Shh) pathway (AID 1259368; calls by dose curve;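 also: NIH/3T3-derived 3T3Gli1-Luc cells carrying a stable Gli1-driven firefly luciferase reporter; series mostly up to about 92 µM; nearly all actives have a fitted effect of over 15% in size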). Summed up: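 NIH/3T3-derived 3T3Gli1-Luc cells with stably integrated Gli1-driven firefly luciferase, 2,000 cells/well, compounds added after 4 hr. Incubated 24 hr at 37C, 5% CO2; luminescence read after 30 min with luciferase reagent at room temperature.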

The nature of test [19]: qHTS assay to identify small molecule antagonists of the sonic hedgehog signaling (Shh) pathway (AID 1259369; calls by dose curve; also: nearly all actives have a fitted effect of over 45% in size; also: potency is read from the fitted curve at half-maximal effect). In outline:
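NIH/3T3-derived Gli1-Luc reporter cells plated 4 h, dosed with compound, then stimulated with conditioned medium for 24 h at 37 C. Firefly luciferase luminescence read after 30 min with detection reagent at room temperature.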
% is scaled to controls: 0 for no effect and ±100 for the full control effect.

Androgen receptor (Homo sapiens), sequence (P10275 whole entry, looked up): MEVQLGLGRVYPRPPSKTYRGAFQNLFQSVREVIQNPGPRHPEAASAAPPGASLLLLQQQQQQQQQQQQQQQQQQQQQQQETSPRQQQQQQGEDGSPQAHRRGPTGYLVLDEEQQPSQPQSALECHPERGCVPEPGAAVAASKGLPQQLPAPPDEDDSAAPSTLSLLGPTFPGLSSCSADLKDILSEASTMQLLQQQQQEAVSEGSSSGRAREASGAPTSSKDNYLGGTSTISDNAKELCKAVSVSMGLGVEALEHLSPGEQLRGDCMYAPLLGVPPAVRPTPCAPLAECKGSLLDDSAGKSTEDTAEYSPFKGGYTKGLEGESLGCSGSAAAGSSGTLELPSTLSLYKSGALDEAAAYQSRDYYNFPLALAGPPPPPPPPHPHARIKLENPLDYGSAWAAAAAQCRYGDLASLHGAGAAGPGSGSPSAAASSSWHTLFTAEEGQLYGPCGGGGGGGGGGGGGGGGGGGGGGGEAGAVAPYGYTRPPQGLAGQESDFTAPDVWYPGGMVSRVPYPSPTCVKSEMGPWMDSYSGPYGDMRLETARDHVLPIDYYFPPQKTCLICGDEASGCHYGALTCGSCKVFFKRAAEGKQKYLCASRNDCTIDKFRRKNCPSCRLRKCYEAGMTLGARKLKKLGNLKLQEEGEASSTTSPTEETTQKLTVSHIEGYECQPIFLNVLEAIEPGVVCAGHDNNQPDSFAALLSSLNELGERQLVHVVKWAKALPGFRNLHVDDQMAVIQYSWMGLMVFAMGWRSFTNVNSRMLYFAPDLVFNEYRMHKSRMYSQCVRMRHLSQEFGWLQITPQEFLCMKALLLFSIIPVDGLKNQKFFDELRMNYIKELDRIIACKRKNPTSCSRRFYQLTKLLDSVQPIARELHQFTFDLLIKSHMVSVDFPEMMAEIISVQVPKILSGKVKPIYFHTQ

`CC(=O)[O][Hg][c]1ccccc1`: the Potency in test [1] is 606 nM (active) and 2.43 µM (active) and 1.19 µM (active).
Regarding `Cc1cc(Cl)ccc1OCC(=O)O`, in test [1], the Potency result is “inactive”.
`N#CS`: the Potency result in test [2], in test [3], in test [4], in test [5], in test [6] and in test [7] was “inactive” in each case. The Potency result in [8], in test [9], in test [10], in test [11], in [12] and in [13] was “inactive” throughout. Also, the Potency result in test [14], in [15], in test [16], in test [17] and in test [19] was “inactive” throughout. Moreover, the result in test [18] was inactive.
Consider `O=C(O)c1nc(Cl)ccc1Cl`, for which the Potency entry in test [2], in [3], in [4], in [5], in test [6] and in test [7] was “inactive” throughout. The Potency entry in test [8], in [9], in test [10], in test [11], in test [12] and in test [13] was “inactive” each time. In addition, the Potency entry in [14], in test [15], in [16], in [17] and in test [19] was “inactive” each time. Moreover, in [18], the compound was classed as inactive.
`CCCCCCCCCCCCn1cc[n+](C)c1`: the Potency entry in test [3], in test [8], in [10], in test [12], in test [14] and in test [15] was “inactive” in each case. Also, the Potency result is “inactive and 55.9 µM (active)” in test [5]; 44 µM (active) and inactive in test [11]; 27.3 µM (active) [middle of 6 runs] in [16]; 31.2 µM (active) [middle of 5 runs] in [17]. Also, the outcome in test [18] was inactive.
Consider `Cc1cc(-c2ccc(N)c(C)c2)ccc1N`, for which the Potency result in [2], in [3], in [5], in [6], in test [7] and in test [8] was “inactive” in each case. The Potency entry in test [9], in test [10], in test [11], in test [12], in test [13] and in test [15] was “inactive” in each case. For the same compound, the Potency entry in test [16] and in test [17] was “inactive” throughout. The Potency result was “inactive and 43.6 µM (active)” in test [4]; 48.4 µM (active) in [14]; 8.73 µM (active) in [19]. Further, in [18], the result was inactive.
`Nc1ccc(-c2ccc(N)cc2)cc1`: the Potency result in test [2], in [3], in test [4], in [5], in [6] and in [7] was “inactive” each time. The Potency result in test [8], in test [9], in test [10], in [11], in test [12] and in [13] was “inactive” each time. Moreover, the Potency entry in test [14], in [15], in [16], in test [17] and in test [19] was “inactive” each time. In addition, the result in test [18] was inactive.
As for `CCCCCCCCCCCCOS(=O)(=O)O`, the Potency entry in [3], in test [4], in [6], in test [7], in [8] and in [10] was “inactive” in each case. For the same compound, the Potency entry in test [11], in test [12], in test [13], in test [14], in test [15] and in test [16] was “inactive” throughout. In addition, the Potency result in [17] and in test [19] was “inactive” each time. In addition, the Potency in [5] was 48.3 µM (active) and inactive. Further, the result in [18] was inactive.
With `Nc1ccc(-c2ccc(N)c(Cl)c2)cc1Cl`, the Potency entry is “inactive and 49 µM (active)” in test [2]; “inactive and 43.6 µM (active)” in test [3]; 17.5 µM (active) and 14.4 µM (active) and 27.5 µM (active) in [4]; “inactive and 49 µM (active)” in test [5]; “inactive and 49 µM (active)” in test [6]; 15.6 µM (active) and 24.5 µM (active) in test [7]. For the same compound, the Potency in [8] was 24.5 µM (active); in test [11], “inactive and 43.6 µM (active)”; in test [14], “inactive and 27.3 µM (active)”; in test [16], “inactive and 7.18 µM (active) and 30.6 µM (active)”; in test [17], 2.27 µM (active) and 8.63 µM (active); in test [19], 2.74 µM (active) and 1.01 µM (active). Moreover, the Potency result in test [10], in [12], in test [13] and in test [15] was “inactive” throughout. Also, the compound was classed as inactive in test [18].
In the case of `COc1ccc(N)cc1`, the Potency entry in test [2], in test [3], in test [5], in test [6], in [7] and in test [8] was “inactive” each time. Besides, the Potency result in [9], in test [10], in test [11], in test [12], in test [13] and in test [14] was “inactive” throughout. The Potency entry in [15], in test [16], in test [17] and in test [19] was “inactive” each time. The Potency result in test [4] is “inactive and 245 nM (active)”. The compound was called inactive in test [18].
